# Cycloheximide cs: Cycloheximide Counterscreen for Small Molecule Inhibitors of Shiga Toxin | cell reporter, cycloheximide protein synthesis inhibition counterscreen | max response, % | actives 12% (n = 300,000) | AID 2314, 2010; in the data active = max response mostly above about 13%, no sharp cut-off; inactive = mostly below about 14%; note: read at 38.3 µM for the half of the compounds with a filed dose; 0% is about no effect
# RE007 growth inh: qHTS Assay for Inhibitors of the HIV-1 protein Vpr; AID 651644, 2012; S. pombe RE007 Vpr strain, BacTiter-Glo ATP luminescence, 24 h; actives 0.21% (n = 360,000); Potency, µM (doses to about 92.2 µM), inactives show at the highest dose activity change, negative = less growth, actives largely listed as inhibitors; active = well fitted falling curve with a large enough effect; note: potency is the fitted concentration of half-maximal effect; % is set by controls: 0 for no effect and ±100 for the full control effect; nearly all actives have a fitted effect of over 50% in size
#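 Fission yeast strain RE007, carrying one chromosomally integrated HIV-1 vpr copy, was seeded at OD 0.01 in PMG+AL medium with 23 nL pinned compound. After 24 h at 30 °C and 99% humidity, viability was read by BacTiter-Glo luminescence.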
# Shiga toxin inh: A qHTS for Small Molecule Inhibitors of Shiga Toxin; actives 9.2% (n = 290,000); Vero cells, Shiga toxin protein synthesis inhibition reporter; inhibition, % at 38.7 µM; in the data active = inhibition mostly above about 28%, no sharp cut-off; inactive = mostly below about 43%; note: 0% is about no effect
# Tb PYK inh: qHTS of Trypanosoma Brucei Inhibitors | actives 0.12% (n = 410,000) | Potency, µM (titrated, usually from 76.8 µM), for inactives: top-dose activity, negative = inhibition, actives largely listed as inhibitors | pyruvate kinase (Trypanosoma brucei), Q57TT1 | TbPYK enzyme, Kinase-Glo Plus ATP luminescence, 45 min; note: potency is the fitted concentration of half-maximal effect; % is set by controls: 0 for no effect and ±100 for the full control effect; nearly all actives have a fitted effect of over 50% in size
#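 Activity of T. brucei pyruvate kinase was followed by Kinase-Glo Plus luminescence after the enzyme reacted 45 min at room temperature with 130 uM ADP (final) and substrate. Test compounds were added before ADP at multiple concentrations.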
# LmPK inh: qHTS Assay for Inhibitors of Leishmania Mexicana Pyruvate Kinase (LmPK). actives 0.37% (n = 290,000). Potency, µM (series often up to 57.5 µM), without a hit: at the top dose activity change, negative = inhibition, most hits filed as inhibitors. Q27686. purified LmPK, Kinase-Glo ATP luminescence, 1 h. AID 1721, 2009; note: potency is the fitted concentration of half-maximal effect; % is set by controls: 0 for no effect and ±100 for the full control effect
# Target sequence (Q27686 whole entry, looked up): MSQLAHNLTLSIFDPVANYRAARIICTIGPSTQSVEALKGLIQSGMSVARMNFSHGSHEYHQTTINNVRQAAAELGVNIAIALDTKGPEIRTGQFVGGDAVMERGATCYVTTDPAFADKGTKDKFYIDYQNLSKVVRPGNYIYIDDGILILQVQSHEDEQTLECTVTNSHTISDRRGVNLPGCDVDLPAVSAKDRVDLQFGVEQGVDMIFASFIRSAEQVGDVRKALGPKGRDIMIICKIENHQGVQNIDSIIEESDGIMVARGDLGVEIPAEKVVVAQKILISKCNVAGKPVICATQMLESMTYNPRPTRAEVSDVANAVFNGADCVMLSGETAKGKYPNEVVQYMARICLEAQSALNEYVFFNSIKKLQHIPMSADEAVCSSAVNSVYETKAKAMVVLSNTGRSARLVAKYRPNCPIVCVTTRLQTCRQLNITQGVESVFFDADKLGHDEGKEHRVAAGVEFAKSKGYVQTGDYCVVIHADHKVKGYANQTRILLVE
#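 0.1 nM LmPK, 0.5 mM PEP, 0.1 mM ADP; 50 mM imidazole pH 7.2, 7 mM MgCl2, 50 mM KCl; 1 h RT. Kinase-Glo luminescence readout, normalized to no-enzyme (full inhibition) and uninhibited wells.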
# FBPA Giardia inh: qHTS Assay for Inhibitors of Fructose-1,6-bisphosphate Aldolase from Giardia Lamblia; AID 2451, 2010; actives 0.71% (n = 290,000); Potency, µM (series often up to 59.6 µM), inactives show top-dose activity, negative = inhibition, most hits filed as inhibitors; purified Giardia FBPA; A8B2U2; note: potency is the fitted concentration of half-maximal effect; % is set by controls: 0 for no effect and ±100 for the full control effect; nearly all actives have a fitted effect of over 55% in size
#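 40 nM FBPA preincubated 10 min at RT with compound (up to 57.5 uM final), then substrate plus GAPDH/TPI/NAD/arsenate coupling and diaphorase/resazurin added. Fluorescence read after 20 min at RT, 525/598 nm.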
# * hit, by the source's call; ? = inconclusive; nt = not tested or not shown; + = active, no number; [ ] = remark or other dose. Shown is part of a subset that was picked to be rich in hits. Unless noted, calls come from the whole dose curve; as a rule, active = well fitted curve in the direction sought with a large enough effect; inconclusive = small, poorly fitted or top-dose-only effect, or another doubt; inactive = no such curve, though single readings can be large; an effect the other way counts as inactive or inconclusive.
SMILES,Cycloheximide cs,RE007 growth inh,Shiga toxin inh,Tb PYK inh,LmPK inh,FBPA Giardia inh
CCOc1ccc(NC(=O)C(c2ccccn2)N(C(=O)CCl)c2ccc(OC)cc2)cc1 (stereo not drawn),55*,-15%,77*,-18%,3%,7.1µM*
Cc1ccc2oc(C(=O)N(C)CCC(O)c3ccccc3)c(C)c2c1 (stereo not drawn),13,-12%,22*,-3%,-2%,-9%
O=C(CN1C(=O)C2(SCC(=O)N2c2ccc(F)cc2)c2ccccc21)NCCc1ccccc1 (stereo not drawn),nt,nt,nt,3%,nt,nt
O=c1c2c(nc3cc(-c4cccc(Cl)c4)[nH]n13)CCC2,23,15%,52*,-2%,-10%,-29%
Cc1cc(NC(=O)c2cc3cc([N+](=O)[O-])ccc3s2)no1,nt,3%,nt,-1%,nt,nt
COc1cc2c(cc1NC(=O)C(C)OC(=O)C1CC(=O)N(Cc3ccco3)C1)oc1ccccc12 (stereo not drawn),38*,-10%,73,-8%,12%,2%
CCOC(=O)c1oc2ccc(CNCCO)c(Cl)c2c1C,40*,-8%,82*,-1%,-4%,-1%
Cn1nc(C(C)(C)C)cc1C(=O)N1CCCC(c2cc(C(=O)NCc3ccccc3)no2)C1 (stereo not drawn),nt,-7%,nt,-4%,nt,nt
Cc1cccc2cc(/C=N/NC(=O)c3ccncc3)c(Cl)nc12,1,30%,10,2%,1%,4%
O=C(CSc1nc(-c2ccccc2)nc2ccc(F)cc12)Nc1cccc(C(=O)O)c1,-1,6%,2,-1%,0%,26%
CC1=C(C(=O)Nc2cccc(C)c2C)C2(CCCCC2)OC1=O,nt,nt,nt,-1%,nt,nt
CCn1ccc2cc(S(=O)(=O)N3CCC(C(=O)NCC(C)c4ccccc4)CC3)ccc21 (stereo not drawn),nt,nt,nt,4%,nt,nt
O=C1OC(Cc2ccccn2)C(O)=C1C1=NCCCCN1 (stereo not drawn),39*,-9%,116*,-2%,-5%,0%[12.9 µM]
Cc1cccc(Cn2c(=O)n(CCC(=O)NCc3ccc4c(c3)OCO4)c(=O)c3sccc32)c1,nt,nt,nt,1%,nt,nt
O=C(O)c1ccc(Nc2nc(-c3cc4ccccc4oc3=O)cs2)cc1O,14,-1%,20,4%,4%,-13%
Nc1ncnc(Nc2ccc(F)c(Cl)c2)n1,19*,0%,57*,3%,-5%,-9%
CCn1c2ccccc2c2cc([N+](=O)[O-])ccc21,-3,72%,-4,-3%,3%,-7%
CCN(CC(=O)Nc1c(F)cccc1F)C(=O)c1ccc2c(c1)C(=O)N(c1ccccc1C)C2=O,nt,-2%,nt,-8%,nt,nt
NC(=O)c1cc[n+](CC2=C(C(=O)[O-])N3C(=O)[C@@H](NC(=O)Cc4cccs4)[C@@H]3SC2)cc1,nt,nt,nt,0%[33.2 µM],nt,-10%[21.7 µM]
N/C(=N\OC(=O)c1ccco1)c1ccc(Cl)cc1,62*,-16%,84*,-1%,-26%,-5%
O=C(c1ccco1)N1CCN(c2ccc(N3CCCCC3)nn2)CC1,nt,-3%,nt,2%,nt,nt
COc1ccc2cnn(-c3ccc(C)cc3)c(=O)c2c1OC,102*,-4%,153*,-6%,6%,-3%
COC(=O)c1ccc(CCc2cc(O)ccc2O)cc1,nt,11µM*,nt,?,nt,nt
Cc1ccc(C(=O)Nc2cccc(C(=O)NCc3ccccc3)c2)cc1,15*,-17%,23,-6%,1%,0%
N#C/C(=N\Nc1cc(Cl)cc(Cl)c1)c1nnc2n1CCCCC2,6,9%,7,-1%,3%,?
SMILES,Cycloheximide cs,RE007 growth inh,Shiga toxin inh,Tb PYK inh,LmPK inh,FBPA Giardia inh
O=C(CN1CCCCC1)N/N=C/c1cc2ccccc2nc1Cl,14,-13%,29,-1%,1%[11.5 µM],5%
CC(C)(C)NC(=O)c1cc(-c2ccc3c(c2)OCO3)nc2ccccc12,14,-9%,20,-3%,-4%,nt
N/C(=N\OC(=O)c1ccc(Cl)cc1Cl)c1cccnc1,35*,-2%,91*,-3%,?,0%
CSCC(=O)Nc1nc(-c2ccc3c(c2)OCCO3)cs1,51*,-26%,119*,-3%,9%,-10%
Cc1ccc(-c2cc(C(=O)N3CCCc4ccccc43)no2)cc1,31*,-18%,98*,-8%,-2%,3%
CC(C)NC(=O)NC(=O)CN1c2cccc3cccc(c23)S1(=O)=O,-2,32%,-6,0%,9%,-17%
NNC(=O)c1ccc(O)cc1O,30*,19%,76*,4%,-5%,-4%
CCCCN1C(=O)C(=O)N(c2ccccc2)C1=S,67*,2%,+,-6%,-9%,-2%
CSc1ncc2c(n1)-c1ccccc1N(Cc1ccccc1C)S2(=O)=O,nt,nt,nt,-3%,nt,nt
Fc1ccccc1COc1ccc(/C=N/n2cnnc2)cc1,13,8%,9,0%,3%,3%
CCOc1ccc2nc(NC(=O)Cn3[nH]c(=O)c4ccccc4c3=O)sc2c1,41*,-15%,53*,-16%,-5%,-17%
O=C(NCCc1cccc(Cl)c1)c1ccc(OC2CCN(Cc3ccccn3)CC2)cc1,51*,-3%,53*,0%,-2%,14%
CCn1cc(C(=O)NC(=S)Nc2sc3c(c2C(=O)OC)CCCCCC3)cn1,4,15%,-7,-8%,4%,0%
CN(C)c1ccc(N2C(=O)CSC2=S)cc1,19*,nt,62*,1%,-5%,1%
C=C(C)C(O)/C=C/C=C/c1ccccc1 (stereo not drawn),nt,nt,nt,nt,nt,0%[12.9 µM]
O=C1/C(=C/c2ccc3c(c2)OCO3)Oc2cc(OCC(=O)N3CCC[C@H]3C(=O)O)ccc21,8.2*,0%,23,0%,-1%,-6%
Cc1cc(/C(N)=N/OC(=O)c2ccccc2Cl)no1,21*,-16%,38*,?,22µM*,0%
COC(OC)c1ccnc(-c2ccc(OC(C)=O)cc2)n1,22*,13%,50,-5%,0%,0%
CC(C)n1c(NCc2cc(Cl)ccc2O)nc2ccccc21,-10,1%,-19,5%,1%,-5%
CCOc1ccc(C(=O)NC(=S)Nc2ccccn2)cc1[N+](=O)[O-],15*,3%,31,-1%,-11%,?
CCCCCCOc1ccc(C(=O)O)cc1,16*,-16%,42*,-9%,-7%,?

# Bioassay records (PubChem)
